High-throughput results deposited in PubChem by Broad Institute.
Compounds with a hit are over-represented: about 3.1% of the library has one in this group of screens.
SIRT5 block: sirtuin-5 (human) deacylase inhibition. inhibition, % at 15 µM. 330,000 tested, 1.1% active. Purified SirT5, succinyl-peptide AMC, trypsin-coupled fluorescence. Q9NXA8; in the data active means inhibition above about 15%
Target sequence (Q9NXA8 whole entry, looked up): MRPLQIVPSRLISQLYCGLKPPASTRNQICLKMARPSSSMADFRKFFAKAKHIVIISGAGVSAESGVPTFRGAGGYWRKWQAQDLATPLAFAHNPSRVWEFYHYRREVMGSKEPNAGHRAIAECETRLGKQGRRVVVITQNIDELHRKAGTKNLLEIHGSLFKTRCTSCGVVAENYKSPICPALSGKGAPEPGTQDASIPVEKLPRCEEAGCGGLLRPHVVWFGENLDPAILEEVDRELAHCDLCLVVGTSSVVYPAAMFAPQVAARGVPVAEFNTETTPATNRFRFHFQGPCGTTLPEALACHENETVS
ERAP1 inh: ERAP1 (human) enzyme inhibition. Q9NZ08. recombinant ERAP1, Leu-AMC fluorescence, 60 min. inhibition, % at 10.7 µM. 340,000 tested, 0.15% active. AID 652197;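 active means mean replicate inhibition of at least 30%, or all replicates individually reaching that 30% level; inactive means mean below 30% and not every replicate reaching it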
FGF22 binding: binders of recombinant human FGF22 by thermal shift; activity (Tm shift, normalised), % at 9.99 µM; 340,000 tested, 1.5% active; SYPRO orange fluorescence; percent of sucrose octasulfate shift, DMSO zero; AID 651658;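 active means mean Tm shift, scaled 0 neutral to 100 positive control, at about 1.3% or above, every replicate too, limit read from the data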
Casp6 inh: inhibitors of human caspase-6; purified caspase-6, Z-VEID-R110 cleavage fluorescence; inhibition, % at 12.5 µM; 350,000 tested, 0.53% active;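 active means mean inhibition across replicates at least about 35%, with every replicate also reaching that limit, limit read from the data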
Target sequence (P55212 24-179 limits assumed): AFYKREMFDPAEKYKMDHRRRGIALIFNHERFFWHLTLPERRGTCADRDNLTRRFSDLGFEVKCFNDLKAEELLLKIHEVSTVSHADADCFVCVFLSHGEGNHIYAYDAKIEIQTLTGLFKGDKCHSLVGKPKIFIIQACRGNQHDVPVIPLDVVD
Target sequence (P55212 194-293 limits assumed): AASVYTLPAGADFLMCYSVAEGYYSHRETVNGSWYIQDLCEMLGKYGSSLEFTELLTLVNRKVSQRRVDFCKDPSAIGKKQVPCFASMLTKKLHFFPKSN
Hits are given with their value; - = inactive; . = no result given.

SMILES | SIRT5 block | ERAP1 inh | FGF22 binding | Casp6 inh
O=C(O)COc1ccc(Cl)cc1C1CCCCC1 | - | - | 43 | -
COc1ccc2c(CC(=O)NNC(=O)c3cccs3)coc2c1 | - | - | - | -
N#CC1=C(N)Oc2cc(O)c(Cl)cc2C1c1cccnc1 (stereo not given) | - | - | . | -
COc1cccc(CN2CC3(C2)CN(C(=O)C2CC2)[C@H](CO)c2[nH]c4cc(OC)ccc4c23)c1 | - | . | - | .
C[C@@H]1CN([C@@H](C)CO)C(=O)c2cccc(NC(=O)c3nc4ccccc4s3)c2O[C@H]1CN(C)Cc1ccc(C(F)(F)F)cc1 | 22 | - | - | -
CCN(CC)CCNC(=S)Nc1ccc2nc(N3CCN(CC)CC3)cc(C)c2c1 | - | - | - | -
CCOc1cccc(NC(=O)CSc2sc3c(O)cc(=O)[nH]c3c2C#N)c1 | - | - | - | -
CC(C)(C)OC(=O)NCCCC[C@H](NC(=O)c1nc[nH]c1C(=O)NCC(=O)OCc1ccccc1)C(=O)OC(C)(C)C | 24.1 | - | - | -
C[C@@H]1CN([C@@H](C)CO)C(=O)c2cc(NC(=O)CCN3CCOCC3)ccc2O[C@H]1CN(C)Cc1ccc(Cl)c(Cl)c1 | - | - | - | -
C[C@@H]1CCCCO[C@H](CN(C)C(=O)NC2CCCCC2)[C@H](C)CN([C@H](C)CO)C(=O)c2cc(NC(=O)NC3CCCCC3)ccc2O1 | - | - | - | -
O=C1CSCN1c1ccc(Cl)c(Cl)c1 | - | - | 43.1 | -
CSC1=NC(=O)/C(=C/c2ccc(SC)cc2)S1 | - | - | 43 | -
O=C(Nc1ccccc1C(=O)N1CCOCC1)c1cc2ccccc2o1 | 30 | - | - | -
CCCN(C(=O)c1ccc2c(SCC(=O)O)c3c(nc2c1)CCC3)c1cccc(C)c1 | - | - | - | 65
CC(C)NC(=O)Nc1ccc2c(c1)C(=O)N([C@@H](C)CO)C[C@@H](C)[C@@H](CN(C)Cc1ccc(-c3ccccc3)cc1)O2 | - | - | - | -
O=C(O)c1cc(-n2nnnc2SCc2ccccc2F)ccc1Cl | - | - | 43 | -
C[C@H]1CN([C@@H](C)CO)C(=O)Cc2cc(NC(=O)Cn3cnnn3)ccc2O[C@@H]1CN(C)Cc1ccccc1 | . | - | - | -
N/C(Cc1cccc2ccccc12)=N\OC(=O)c1ccccc1F | - | - | - | 41.4
CC(=O)c1cccc(Nc2nc(-c3ccccc3)nc3ccccc23)c1 | - | - | - | -
CCN(CC(=O)Nc1c(F)cccc1F)C(=O)/C=C/c1ccc2ccccc2n1 | - | - | - | 47
C[C@H](CO)N1C[C@H](C)[C@H](CN(C)C(=O)Nc2ccc(F)cc2)OCCCC[C@H](C)Oc2ccc(NS(C)(=O)=O)cc2C1=O | - | - | - | -
OCC1CCN(Cc2cn(Cc3ccccc3)nc2-c2cc3ccccc3o2)CC1 | - | - | 43.7 | -
O=C(O)c1ccc(N2C(=O)c3ccccc3C2=O)cc1[N+](=O)[O-] | . | - | 43 | -
CO[C@H]1CN(C)C(=O)c2ccc(NC(=O)C3CC3)cc2OC[C@@H](C)N(C(=O)C2CCCCC2)C[C@H]1C | - | - | - | -
O=C(c1ccncc1)N1CCCCN2[C@H](C1)[C@H](c1ccc(C#Cc3ccccn3)cc1)[C@@H]2CO | - | - | - | 37
SMILES | SIRT5 block | ERAP1 inh | FGF22 binding | Casp6 inh
CO[C@@H]1CN(C)C(=O)c2cc(NC(=O)C3CC3)ccc2OC[C@H](C)N(CCC(F)(F)F)C[C@@H]1C | - | - | - | -
COc1ccc(NC(=O)c2c(F)cccc2Cl)cc1S(=O)(=O)N1CCOCC1 | . | - | 43.0 | -
COc1ccc(C(NC(C)=O)c2cc(Cl)c3cccnc3c2O)cc1 (stereo not given) | - | - | - | -
S=c1nc(C2COc3ccccc3O2)[nH][nH]1 (stereo not given) | - | - | 43 | -
C[C@H](CO)N1C[C@H](C)[C@@H](CN(C)C(=O)Nc2ccc(F)cc2)OCCCC[C@H](C)Oc2ccc(NC(=O)CCC(F)(F)F)cc2C1=O | - | - | - | -
Cc1ccccc1-c1cnc2c(c1)C(=O)N([C@@H](C)CO)C[C@@H](C)[C@@H](CN(C)C(=O)CN(C)C)O2 | - | - | - | -
NC(=NC(=O)c1ccc(Cl)cc1)N1N=CCC1c1ccccc1 (stereo not given) | 16 | - | - | -
O=C(NCC[C@@H]1CC[C@@H](NC(=O)C2CCC2)[C@H](CO)O1)c1cnccn1 | - | - | - | -
COc1cc(CC(=O)N(CC(C)C)C2CCS(=O)(=O)C2)cc(OC)c1OC (stereo not given) | . | - | 43.2 | -
C[C@H](CO)N1C[C@H](C)[C@H](CN(C)S(=O)(=O)c2cn(C)cn2)Oc2c(NC(=O)NC3CCCCC3)cccc2C1=O | - | - | - | -
COc1ccc(NC(=O)N2CCCCN3[C@H](CO)[C@@H](c4ccc(-c5ccccc5F)cc4)[C@@H]3C2)cc1 | 18 | - | - | -
CCc1nc(Nc2ccc(OC)cc2OC)c2oc3ccccc3c2n1 | - | 32.1 | - | -
C/C=C/c1ccc2c(c1)O[C@@H](CN(C)C(=O)Nc1cc(F)ccc1F)[C@H](C)CN([C@H](C)CO)S2(=O)=O | - | - | - | -
CCN(CC)S(=O)(=O)c1cccc(-c2nnc(SCC(=O)N3CCC(C(=O)O)CC3)n2N)c1 | - | - | - | -
CCOc1ccc(Cl)cc1CNCCCSc1nc(C)cc(C)n1 | 19.6 | - | - | -
S=C(c1ccc(-c2ccc(Br)cc2)o1)N1CCCCC1 | - | - | - | 54
CSc1ccc(NC(=O)Nc2ccc(C(=O)NCC(=O)O)cc2)cc1 | - | - | . | 52
O=C(O)c1cccc(Nc2ccnc(Nc3cccc(C(=O)O)c3)n2)c1 | - | - | - | 35
O=C1c2nc3cc(-c4ccco4)[nH]n3c(=O)c2CN1Cc1ccccc1 | - | - | - | 71.2
CC(C)CC(=O)N1CCN(Cc2cccc([N+](=O)[O-])c2)CC1 | - | - | - | -
CN1C(=O)c2cc(NC(=O)c3ccccc3Cl)ccc2OC[C@H]2O[C@H](CC(=O)O)CC[C@@H]21 | - | - | - | -
COc1cc(S(=O)(=O)N2CCOCC2)ccc1NC(=O)COC(=O)/C=C/c1cc(OC)c(OC)c(OC)c1 | . | - | 43 | -
Cc1cc(N2CCN(C)CC2)nc2ccc(NC(=S)N3CCCCCC3)cc12 | 20 | . | - | -
Cc1ccc(S(=O)(=O)N2CCC3(CC2)OCCN3S(=O)(=O)c2cccs2)cc1 | - | - | - | -
CO[C@H]1CC[C@H]2CCN(C)C(=O)C[C@H](c3ccccc3)CN(C)C(=O)c3cccc(C#N)c3OC[C@@H]1O2 | - | - | - | -
Cn1c(SCC(=O)Nc2nncs2)nnc1C1CC1 | - | - | - | 35.8
C[C@H](CO)N1C[C@H](C)[C@H](CN(C)S(=O)(=O)c2ccc(F)cc2)Oc2cc(C3=CCCC3)ccc2S1(=O)=O | - | - | - | -
C[C@@H]1CN([C@H](C)CO)S(=O)(=O)c2ccc(C3=CCCCC3)cc2O[C@H]1CN(C)S(=O)(=O)c1ccc(F)cc1 | 30 | - | . | -
COc1ccc(S(=O)(=O)Nc2ccc3c(c2)C(=O)N([C@H](C)CO)C[C@H](C)[C@H](CN(C)S(=O)(=O)c2ccc(F)cc2)OCCCC[C@H](C)O3)cc1 | - | - | - | -
CC(Sc1nnc(-c2ccco2)n1C)C(=O)Nc1ccc(N2CCOCC2)cc1 (stereo not given) | - | - | - | -
